Compound activity: PubChem, National Center for Advancing Translational Sciences (NCATS)
RE007 growth inh: less growth of the S. pombe RE007 Vpr strain. Potency, µM (titrated, usually from 92.2 µM), most hits filed as inhibitors. S. pombe RE007 Vpr strain, BacTiter-Glo ATP luminescence, 24 h. actives 0.21% (n = 360,000); active means well fitted falling curve with a large enough effect; inconclusive means small, poorly fitted or top-dose-only effect; inactive means no such curve, though single readings can be large or run the other way; further: nearly all actives have a fitted effect of over 50% in size
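Fission yeast RE007 carrying one integrated HIV-1 vpr copy, seeded at OD 0.01 in PMG+AL medium with 23 nL pinned compound. Grown 24 h at 30 degrees; viability read by BacTiter-Glo luminescence after 5 min.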
LmPK inh: blocks Leishmania mexicana pyruvate kinase activity; Q27686; purified LmPK, Kinase-Glo ATP luminescence, 1 h; Potency, µM (titrated, usually from 57.5 µM), hits mostly inhibitors; actives 0.37% (n = 290,000); AID 1721
Target sequence (Q27686 whole entry, looked up): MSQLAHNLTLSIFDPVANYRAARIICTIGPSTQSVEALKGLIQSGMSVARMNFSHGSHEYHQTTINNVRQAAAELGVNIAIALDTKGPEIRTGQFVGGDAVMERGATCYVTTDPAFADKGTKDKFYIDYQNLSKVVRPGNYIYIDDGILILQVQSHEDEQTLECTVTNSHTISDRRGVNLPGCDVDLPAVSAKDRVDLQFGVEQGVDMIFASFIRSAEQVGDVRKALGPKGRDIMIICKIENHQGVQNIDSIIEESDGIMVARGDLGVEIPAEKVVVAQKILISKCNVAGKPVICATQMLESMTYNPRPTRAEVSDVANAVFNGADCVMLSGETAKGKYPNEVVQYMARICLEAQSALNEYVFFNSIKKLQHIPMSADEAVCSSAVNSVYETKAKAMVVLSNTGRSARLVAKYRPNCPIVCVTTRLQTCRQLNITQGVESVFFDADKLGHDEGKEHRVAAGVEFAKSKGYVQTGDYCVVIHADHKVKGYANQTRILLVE
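Kinase-Glo luminescence read after 1 h RT reaction of 0.1 nM LmPK with 0.5 mM PEP and 0.1 mM ADP. Activity scaled between uninhibited and enzyme-free controls.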
TbPYK inhibitor: T. brucei pyruvate kinase inhibition. TbPYK enzyme, Kinase-Glo Plus ATP luminescence, 45 min. Potency, µM (top dose mostly 76.8 µM), actives largely listed as inhibitors. actives 0.12% (n = 410,000). Q57TT1; further: nearly all actives have a fitted effect of over 50% in size
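Activity of T. brucei pyruvate kinase was followed by Kinase-Glo Plus luminescence after the enzyme reacted 45 min at room temperature with 130 uM ADP (final) and substrate. Test compounds were added before ADP at multiple concentrations.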
SARS PLpro yeast: blocks SARS-CoV papain-like protease in a yeast assay; actives 0.19% (n = 330,000); Potency, µM (doses to about 32.9 µM), most hits filed as activators; S. cerevisiae expressing SARS-CoV PLpro, growth rescue; calls by dose curve; further: nearly all actives have a fitted effect of over 55% in size
NS1 inh: blocks influenza NS1 protein function. Potency, µM (titrated, usually from 46.1 µM). actives 0.4% (n = 270,000). AID 2326; calls by dose curve; further: actives are rising curves; nearly all actives have a fitted effect of over 50% in size
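Compounds were scored for reversing the slow growth caused by influenza A NS1 in S. cerevisiae, measured by optical density at 600 nm. Assay medium contained 2% galactose at pH 6.0; NS1-free yeast of the same strain were the positive control.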
Sm TGR block: inhibitors of Schistosoma mansoni thioredoxin glutathione reductase; Q962Y6; purified TGR, DTNB reduction, TNB absorbance 405 nm; Potency, µM (series often up to 114 µM), actives largely listed as inhibitors; actives 3% (n = 360,000); AID 485364; further: nearly all actives have a fitted effect of over 60% in size
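First, TGR (20 nM dispensed) and NADPH were mixed with compound. Second, a 15 min room-temperature incubation followed. Third, further NADPH and then DTNB were added to start the reaction. Finally, TNB absorbance was monitored kinetically.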
Numbers stand for hits; . = inactive; ? = inconclusive; / = no result given. Sampled rows, rich in hits. Any-hit rate of the full collection: about 3.3%. Unless noted, the call rests on the fitted dose curve; in most records, active means well fitted curve in the direction sought with a large enough effect; inconclusive means small, poorly fitted or top-dose-only effect, or another doubt; inactive means no such curve, though single readings can be large; an effect the other way counts as inactive or inconclusive.

SMILES	RE007 growth inh	LmPK inh	TbPYK inhibitor	SARS PLpro yeast	NS1 inh	Sm TGR block
COc1ccc(Cc2n[nH]c(=S)o2)cc1	.	.	.	.	.	35µM
CCn1cc(C(=O)Nc2ccc(C(C)C)cc2)c2cc(OC)c(OC)cc2c1=O	/	/	.	/	/	.
O=C(O)/C=C\C(=O)Nc1ccccc1C(=O)N1CCN(c2ccc(Cl)cc2)CC1	?	.	.	.	.	50µM
Cc1nc2ccc([N+](=O)[O-])cc2nc1C	.	.	.	.	/	.
COCCNC(=S)Nc1ccc2nc(N3CCN(C)CC3)cc(C)c2c1	.	.	.	.	.	40µM
CN1CCN(C(c2cccnc2)c2ccc3cccnc3c2O)CC1 (stereo not drawn)	.	.	.	.	.	0.25µM
CCCCC(=O)N1CCc2cc(OC)c(OC)cc2C1COc1ccc(C(=O)OCC)cc1 (stereo not drawn)	/	/	.	/	/	.
c1coc(-c2nc3n(n2)C2(CCCCC2)[C@@H]2CCCC[C@@H]2N3)c1	/	/	.	/	/	?
Cc1ccc(N2C(=O)CS(=O)(=O)C23C(=O)N(Cc2ccccc2F)c2ccccc23)cc1Cl (stereo not drawn)	/	/	.	/	/	.
CCOC(=O)/C=C/C(=O)Nc1nccs1	.	.	.	.	.	40µM
CCOC(=O)C(N)CSC1CC(=O)N(c2ccc(C(=O)OC)cc2)C1=O (stereo not drawn)	.	.	.	?	.	?
CCOc1ccccc1NC(=O)c1c(NCc2ccc(C)o2)sc2c1CCCCC2	/	/	?	/	/	8.9µM
CS/C(Nc1cc(Cl)ccc1Cl)=C(/C#N)C(=O)c1ccco1	.	22µM	32µM	.	.	.
Cn1nnnc1SCCCNCc1cc(Br)ccc1OCc1ccccc1F	/	/	.	/	/	.
CSCCCNC(=S)Nc1cccc(S(=O)(=O)NC2=NCCC2)c1	.	.	.	.	.	?
CCN1/C(=C/C=C/C=C/c2sc3ccccc3[n+]2CC)Sc2ccccc21	/	?	?	.	.	50.1µM
O=C1CC(Sc2nnnn2C2CCCCC2)C(=O)N1c1ccccc1 (stereo not drawn)	?	.	.	.	.	3.2µM
CN1COc2ccc3ccccc3c2C1	.	.	.	.	/	4µM
Cc1cccn2c(=O)c(C=O)c(N3CCCCC3)nc12	.	.	.	.	.	.
CCCCCCn1c(-c2cccs2)n[nH]c1=S	.	.	2.8µM	.	.	.
CCOC1=CC2=C(C(=O)C(Cl)=CC2=O)[C@@H]2CN(S(=O)(=O)c3ccc(C)cc3)[C@@H](c3ccccc3)[C@H]12	.	/	2.5µM	/	/	/
Cc1ccc(S(=O)(=O)NCl)cc1	/	/	.	/	/	/
O=C1CC(N2CCSCC2)C(=O)N1c1ccc(F)cc1 (stereo not drawn)	25µM	.	.	.	.	?
O=C(CN(Cc1ccco1)C(=O)c1ccc([N+](=O)[O-])cc1)Nc1ccccc1C(F)(F)F	.	/	.	.	/	20µM
CCSc1nnc(NC(=O)CSc2sc3c(O)cc(=O)[nH]c3c2C#N)s1	.	.	.	.	.	.
SMILES	RE007 growth inh	LmPK inh	TbPYK inhibitor	SARS PLpro yeast	NS1 inh	Sm TGR block
COc1ccccc1CN(C)CC(=O)Nc1cccc2ccccc12	.	.	.	.	.	.
CCOc1ccccc1NC(=O)c1cnn2c(C(F)F)cc(-c3ccccc3)nc12	/	/	.	/	/	.
CCC(C)NC(=O)c1c(N)n(/N=C/c2cccnc2)c2nc3ccccc3nc12 (stereo not drawn)	.	.	.	.	.	.
O=S(=O)(NCC(c1ccco1)N1CCN(c2ccccc2F)CC1)c1ccccc1 (stereo not drawn)	.	.	.	.	.	.
COC(=O)c1sc(N2C(=O)C(=O)/C(=C(/O)c3ccc(C)cc3)C2c2ccco2)nc1C (stereo not drawn)	.	.	.	.	.	7.1µM
c1ccc2c(-c3cnn4cc(-c5ccc(N6CCNCC6)cc5)cnc34)ccnc2c1	/	/	.	/	/	/
O=C(CN1CCN(CC(=O)c2ccc(F)cc2)CC1)Nc1ccccc1Cl	.	.	.	.	.	14.1µM
CCC(Sc1nnc(C)n2c1cc1occc12)C(=O)Nc1ccccc1F (stereo not drawn)	/	/	.	/	/	.
C#CCNC(=O)C1=C[C@@H](C2CC2)C[C@@H](OCCCCO)O1	.	.	.	.	.	?
CCOC(=O)c1ccc(NC(=O)c2c(NCc3sccc3C)sc3c2CCCCC3)cc1	/	/	?	/	/	50µM
Cc1ccc2occ(C(c3nnnn3C3CCCC3)N3CCN(C(=O)c4ccco4)CC3)c(=O)c2c1 (stereo not drawn)	.	.	.	.	.	17.8µM
CCCN1C=CC(=C2C(=O)c3ccccc3C2=O)C=C1	?	14µM	?	.	.	.
COc1ccc(OC)c(N2C(=O)/C(=C/c3ccco3)C(=O)NC2=S)c1	.	.	?	.	.	32µM
O=C(NCc1ccco1)C1CC(c2c(Cl)cccc2Cl)=NO1 (stereo not drawn)	.	.	.	.	.	39.8µM
CCc1noc(-c2ccc(NC(C)c3ccccc3)c([N+](=O)[O-])c2)n1 (stereo not drawn)	/	/	.	/	/	.
COc1ccc2nc(-c3ccco3)c(-c3ccco3)nc2c1	?	.	?	.	.	3.55µM
O=C(O)CCc1ccc(-c2ccc(F)cc2)n1CC(=O)O	.	.	.	.	.	?
CN1CCN(S(=O)(=O)c2ccc(Sc3nnnn3-c3ccccc3)c([N+](=O)[O-])c2)CC1	.	.	.	.	.	7.1µM
CN1C(=O)CC(N2CCC(C(N)=O)(N3CCCCC3)CC2)C1=O (stereo not drawn)	.	.	.	.	.	.
O=C(CCCCCNC(=S)Nc1ccc(Cl)cc1)C[N+](=O)[O-]	.	.	.	.	.	.
CCn1nc(C)c(/C=N/NC(=S)Nc2ccc(Cl)cc2Cl)c1C	.	.	.	.	.	.
Cn1c(=O)n(C)c2cc(N3CCCCC3)c(NC(=O)c3c(F)cccc3F)cc21	/	/	.	/	/	.
COc1ccc(N2CCC(CNS(=O)(=O)c3cccc(C(F)(F)F)c3)C2)cc1 (stereo not drawn)	.	.	.	.	?	32µM
CC(=O)c1ccc(NC(=S)Nc2ccc(N3CCOCC3)cc2)cc1	.	.	.	.	/	45µM
COc1ccccc1C(=O)Nc1ccc2c(c1)nc1n2CCN(C2CCCCC2)C1	.	.	.	.	.	25µM
COc1ccc(C2CC(=O)NC(NC(=O)c3ccc(Br)cc3)=N2)c(OC)c1OC (stereo not drawn)	/	/	.	/	/	.
Cc1cccc(N2CCN(c3ccc4cc(S(=O)(=O)N5CCC(C)CC5)ccc4n3)CC2)c1C	/	/	.	/	/	.
COc1cccc(NC(=O)c2ccc(-c3ccc([N+](=O)[O-])cc3)o2)c1	.	.	.	.	.	25.1µM
Cc1ccc(N/C=C/c2onc(C)c2[N+](=O)[O-])cc1	.	.	.	.	.	.
